This passage reports log2 fold change results from the supplement of paper PMC10849652.

Holding throughout (test): log2 fold change, soluble protein after heating vs DMSO (PISA); higher = thermal stabilisation; K562 lysate, 10 uM; active = over 0.2 and 3.5 SD of the protein, either way, in both replicates (recomputed)
Compound in test [1]: C1=CC=C(C=C1)[C@H](COC2=CC3=C(C=C2)NC(=O)N3)NC(=O)C4=CC=CN(C4=O)CC5=CC(=C(C=C5)F)F
In a few lines: (§1)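 A 30 min treatment with 10 μM compound was applied to crude K562 extract at 1 mg/mL protein in PBS pH 7.4 with 1 mM MgCl2. Heating for 3 min spanned 48°C-58°C, after which aliquots were pooled, adjusted to 0.5% NP-40 at 4°C and spun at 21,000xg for 90 min. TMTpro 16plex LC-MS/MS of the supernatant, with channel sums equalised, gave values recorded as log-two fold change in thermal stability against solvent controls, from duplicates.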

Compound in test [2]: CC1=C(SC2=C1C(=N[C@H](C3=NN=C(N32)C)CC(=O)N)C4=CC=C(C=C4)Cl)C
In a few lines:
as §1

Compound in test [3]: CC1=C2C(=CC=C1)N=C(N(C2=O)C3=CC=CC=C3C)CN4C=NC5=C(N=CN=C54)N
In a few lines:
as §1

Compound in test [4]: Cc1sc2c(c1C)C(c1ccc(Cl)cc1)=N[C@@H](CC(=O)OC(C)(C)C)c1nnc(C)n1-2
In a few lines: as §1

Compound in test [5]: c1ccc([C@@H]2C[C@H]2NC2CCNCC2)cc1
In a few lines:
as §1

Of roughly 8,800 targets only a part is listed; those with a hit were picked by preference. About 0.5% of all pairs of compound and target were hits.

Chain of UniProt Q8NCA5 (Q8NCA5 whole entry, looked up): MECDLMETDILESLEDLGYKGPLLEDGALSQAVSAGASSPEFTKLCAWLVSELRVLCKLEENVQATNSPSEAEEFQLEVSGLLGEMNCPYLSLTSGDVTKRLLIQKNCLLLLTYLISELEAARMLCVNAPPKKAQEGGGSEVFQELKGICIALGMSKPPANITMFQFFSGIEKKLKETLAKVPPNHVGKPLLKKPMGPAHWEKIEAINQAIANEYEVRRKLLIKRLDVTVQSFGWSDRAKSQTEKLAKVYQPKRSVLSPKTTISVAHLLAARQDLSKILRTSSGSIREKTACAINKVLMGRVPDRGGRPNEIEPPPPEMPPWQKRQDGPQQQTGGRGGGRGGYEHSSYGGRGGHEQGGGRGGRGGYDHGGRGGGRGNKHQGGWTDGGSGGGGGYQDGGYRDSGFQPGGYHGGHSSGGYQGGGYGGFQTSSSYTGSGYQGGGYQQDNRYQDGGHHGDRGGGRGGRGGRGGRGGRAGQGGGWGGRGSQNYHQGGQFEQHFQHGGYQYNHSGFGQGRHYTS
Chain of UniProt Q5VTE0 (Q5VTE0 whole entry, looked up): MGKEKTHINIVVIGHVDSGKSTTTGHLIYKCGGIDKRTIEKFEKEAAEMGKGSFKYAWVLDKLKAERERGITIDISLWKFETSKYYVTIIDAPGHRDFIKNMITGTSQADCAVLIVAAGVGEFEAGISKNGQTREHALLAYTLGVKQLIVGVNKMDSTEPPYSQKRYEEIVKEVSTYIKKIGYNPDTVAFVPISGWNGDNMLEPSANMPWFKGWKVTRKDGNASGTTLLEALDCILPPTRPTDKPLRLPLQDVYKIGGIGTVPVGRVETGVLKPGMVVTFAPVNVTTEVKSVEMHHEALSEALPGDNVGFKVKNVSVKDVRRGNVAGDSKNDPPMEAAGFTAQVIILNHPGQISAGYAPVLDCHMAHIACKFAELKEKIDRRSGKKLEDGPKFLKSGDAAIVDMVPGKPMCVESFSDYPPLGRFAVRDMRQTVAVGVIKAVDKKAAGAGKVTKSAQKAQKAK
Chain of UniProt Q8WWZ3 (Q8WWZ3 whole entry, looked up): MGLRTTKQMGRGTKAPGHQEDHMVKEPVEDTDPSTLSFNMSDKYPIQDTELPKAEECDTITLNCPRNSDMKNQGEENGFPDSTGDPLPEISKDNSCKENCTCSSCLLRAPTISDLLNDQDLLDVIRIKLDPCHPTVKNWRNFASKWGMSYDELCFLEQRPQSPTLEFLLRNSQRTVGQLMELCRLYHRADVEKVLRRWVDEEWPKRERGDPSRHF
Chain of UniProt Q9GZT9 (Q9GZT9 whole entry, looked up): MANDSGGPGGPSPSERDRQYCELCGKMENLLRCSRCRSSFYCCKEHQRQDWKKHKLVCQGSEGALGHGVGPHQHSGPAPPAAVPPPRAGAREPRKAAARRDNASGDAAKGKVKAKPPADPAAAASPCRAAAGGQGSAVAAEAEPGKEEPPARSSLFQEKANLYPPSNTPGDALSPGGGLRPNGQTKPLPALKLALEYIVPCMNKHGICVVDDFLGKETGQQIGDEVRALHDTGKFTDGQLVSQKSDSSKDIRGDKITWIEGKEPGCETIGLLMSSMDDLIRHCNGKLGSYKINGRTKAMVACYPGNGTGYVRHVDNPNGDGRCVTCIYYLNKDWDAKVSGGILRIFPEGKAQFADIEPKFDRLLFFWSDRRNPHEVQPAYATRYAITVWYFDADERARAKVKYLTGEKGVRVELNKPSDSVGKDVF
Chain of UniProt P06733 (P06733 whole entry, looked up): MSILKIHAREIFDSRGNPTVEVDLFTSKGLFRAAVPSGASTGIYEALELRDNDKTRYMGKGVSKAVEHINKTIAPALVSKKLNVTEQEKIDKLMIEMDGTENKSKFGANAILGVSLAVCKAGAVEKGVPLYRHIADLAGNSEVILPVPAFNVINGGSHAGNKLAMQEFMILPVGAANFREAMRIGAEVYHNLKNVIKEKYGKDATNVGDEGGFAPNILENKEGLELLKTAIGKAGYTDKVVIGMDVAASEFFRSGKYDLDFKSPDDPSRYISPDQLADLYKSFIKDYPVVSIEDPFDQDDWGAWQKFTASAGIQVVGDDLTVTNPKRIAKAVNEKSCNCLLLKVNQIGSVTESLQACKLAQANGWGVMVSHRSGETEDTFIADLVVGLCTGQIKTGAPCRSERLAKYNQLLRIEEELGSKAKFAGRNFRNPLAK
Chain of UniProt Q9UET6 (Q9UET6 whole entry, looked up): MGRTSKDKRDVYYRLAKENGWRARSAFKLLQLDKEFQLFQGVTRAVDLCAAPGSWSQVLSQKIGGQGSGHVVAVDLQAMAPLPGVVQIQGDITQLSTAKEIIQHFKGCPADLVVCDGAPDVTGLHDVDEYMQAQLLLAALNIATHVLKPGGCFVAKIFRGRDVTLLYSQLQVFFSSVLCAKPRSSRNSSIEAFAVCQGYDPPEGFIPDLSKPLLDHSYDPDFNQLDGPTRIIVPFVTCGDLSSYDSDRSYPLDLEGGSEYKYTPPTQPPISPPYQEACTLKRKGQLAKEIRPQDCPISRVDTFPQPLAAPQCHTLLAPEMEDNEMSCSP
Chain of UniProt Q92947 (Q92947 whole entry, looked up): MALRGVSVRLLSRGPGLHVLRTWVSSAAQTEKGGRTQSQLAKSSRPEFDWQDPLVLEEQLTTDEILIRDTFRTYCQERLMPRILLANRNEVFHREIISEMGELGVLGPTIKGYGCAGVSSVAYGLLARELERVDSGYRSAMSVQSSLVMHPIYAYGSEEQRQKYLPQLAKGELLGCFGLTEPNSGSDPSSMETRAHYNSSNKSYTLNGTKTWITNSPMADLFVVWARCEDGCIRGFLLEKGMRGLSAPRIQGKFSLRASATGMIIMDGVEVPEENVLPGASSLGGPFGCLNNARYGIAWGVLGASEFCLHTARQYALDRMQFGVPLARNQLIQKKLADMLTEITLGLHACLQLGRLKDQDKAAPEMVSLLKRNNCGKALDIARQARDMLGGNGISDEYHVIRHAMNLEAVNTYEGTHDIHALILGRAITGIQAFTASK
Chain of UniProt Q92889 (Q92889 whole entry, looked up): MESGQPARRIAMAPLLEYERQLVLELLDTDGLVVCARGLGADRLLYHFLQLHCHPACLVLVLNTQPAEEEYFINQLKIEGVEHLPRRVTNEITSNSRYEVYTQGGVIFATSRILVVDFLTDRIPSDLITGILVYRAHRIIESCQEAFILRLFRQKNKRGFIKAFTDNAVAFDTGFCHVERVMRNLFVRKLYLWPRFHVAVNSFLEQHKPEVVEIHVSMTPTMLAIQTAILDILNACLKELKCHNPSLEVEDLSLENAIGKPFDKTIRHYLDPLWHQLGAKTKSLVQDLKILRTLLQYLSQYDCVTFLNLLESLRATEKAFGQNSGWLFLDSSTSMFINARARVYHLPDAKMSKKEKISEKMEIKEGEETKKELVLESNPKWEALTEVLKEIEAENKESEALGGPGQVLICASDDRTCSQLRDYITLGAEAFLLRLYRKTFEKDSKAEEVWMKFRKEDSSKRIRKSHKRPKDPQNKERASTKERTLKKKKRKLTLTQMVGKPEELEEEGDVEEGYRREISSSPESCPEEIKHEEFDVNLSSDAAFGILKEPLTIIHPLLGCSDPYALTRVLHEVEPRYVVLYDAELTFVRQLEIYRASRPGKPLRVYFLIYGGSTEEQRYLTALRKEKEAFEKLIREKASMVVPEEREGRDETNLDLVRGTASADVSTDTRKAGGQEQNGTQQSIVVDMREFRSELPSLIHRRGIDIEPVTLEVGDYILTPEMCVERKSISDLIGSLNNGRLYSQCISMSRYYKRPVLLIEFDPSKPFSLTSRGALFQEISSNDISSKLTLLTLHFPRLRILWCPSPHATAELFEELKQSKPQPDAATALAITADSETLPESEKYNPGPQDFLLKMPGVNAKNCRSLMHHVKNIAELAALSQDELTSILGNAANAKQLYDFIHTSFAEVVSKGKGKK
Chain of UniProt O43427 (O43427 whole entry, looked up): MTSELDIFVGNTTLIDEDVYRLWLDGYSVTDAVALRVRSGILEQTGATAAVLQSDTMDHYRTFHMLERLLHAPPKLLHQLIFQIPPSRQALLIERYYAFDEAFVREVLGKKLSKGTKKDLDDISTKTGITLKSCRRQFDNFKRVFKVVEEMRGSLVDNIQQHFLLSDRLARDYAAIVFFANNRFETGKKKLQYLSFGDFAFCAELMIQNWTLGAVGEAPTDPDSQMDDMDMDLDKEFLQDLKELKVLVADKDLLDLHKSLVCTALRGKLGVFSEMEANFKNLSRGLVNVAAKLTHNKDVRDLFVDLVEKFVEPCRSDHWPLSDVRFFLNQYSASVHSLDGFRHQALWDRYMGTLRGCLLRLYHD
Chain of UniProt P11171 (P11171 whole entry, looked up): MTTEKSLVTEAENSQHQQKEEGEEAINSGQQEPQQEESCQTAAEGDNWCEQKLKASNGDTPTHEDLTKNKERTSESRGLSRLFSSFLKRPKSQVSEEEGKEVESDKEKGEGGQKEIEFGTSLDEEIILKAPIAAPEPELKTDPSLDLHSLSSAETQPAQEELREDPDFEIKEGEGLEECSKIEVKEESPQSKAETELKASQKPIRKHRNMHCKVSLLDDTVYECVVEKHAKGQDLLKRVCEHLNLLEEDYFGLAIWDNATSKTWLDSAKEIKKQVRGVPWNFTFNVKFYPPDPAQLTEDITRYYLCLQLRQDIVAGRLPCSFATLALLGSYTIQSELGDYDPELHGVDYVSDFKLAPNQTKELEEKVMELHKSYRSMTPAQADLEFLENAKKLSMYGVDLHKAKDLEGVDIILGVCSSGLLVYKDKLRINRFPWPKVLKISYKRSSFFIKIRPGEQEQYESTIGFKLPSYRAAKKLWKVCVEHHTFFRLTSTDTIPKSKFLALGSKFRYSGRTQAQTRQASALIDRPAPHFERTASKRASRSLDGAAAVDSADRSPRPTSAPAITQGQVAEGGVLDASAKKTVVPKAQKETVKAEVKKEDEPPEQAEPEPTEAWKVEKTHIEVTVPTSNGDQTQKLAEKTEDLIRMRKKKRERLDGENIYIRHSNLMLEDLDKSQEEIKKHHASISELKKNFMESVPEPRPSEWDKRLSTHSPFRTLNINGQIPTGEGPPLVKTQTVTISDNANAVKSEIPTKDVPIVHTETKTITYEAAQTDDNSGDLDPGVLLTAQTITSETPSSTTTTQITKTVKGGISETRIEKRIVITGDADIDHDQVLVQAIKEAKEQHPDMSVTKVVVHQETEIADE

EDARADD (UniProt Q8WWZ3): the log2 fold change is 0.074 (inactive) in test [1]; -0.088 (inactive) in test [2]; -0.032 (inactive) in test [3]; -0.037 (inactive) in test [4]; 0.064 (inactive) in test [5].

With EXOC5 (UniProt O00471), the log2 fold change in test [1] was -0.065 (inactive); in test [2] it was -0.002 (inactive); in test [3] it was 0.068 (inactive); in test [4] it was -0.023 (inactive); in test [5], 0.035 (inactive).

Regarding EPRS (UniProt P07814), the log2 fold change in test [1] is -0.005 (inactive); in test [2] it was 0.002 (inactive); in test [3], 0.003 (inactive); in test [4], 0.043 (inactive); in test [5] it was 0.016 (inactive).

For FIBP (UniProt O43427), the log2 fold change was -0.018 (inactive) in test [1]; 0 (inactive) in test [2]; -0.044 (inactive) in test [3]; -0.027 (inactive) in test [4]; -0.002 (inactive) in test [5].

On to GABPB1 isoform 3 (UniProt Q06547), for which the log2 fold change was 0.039 (inactive) in test [1]; 0.052 (inactive) in test [2]; -0.017 (inactive) in test [3]; -0.024 (inactive) in test [4]; -0.025 (inactive) in test [5].

Turning to FAM98A (UniProt Q8NCA5), the log2 fold change is 0.017 (inactive) in test [1]; 0.002 (inactive) in test [2]; -0.048 (inactive) in test [3]; 0.016 (inactive) in test [4]; 0.02 (inactive) in test [5].

In the case of FAM120B (UniProt Q96EK7), the log2 fold change in test [1] is 0.034 (inactive); in test [2], 0.059 (inactive); in test [3] it was -0.004 (inactive); in test [4], -0.016 (inactive); in test [5], 0.035 (inactive).

For GFPT1 (UniProt Q06210), the log2 fold change in test [1] was -0.021 (inactive); in test [2] it was -0.001 (inactive); in test [3], 0.021 (inactive); in test [4], 0.019 (inactive); in test [5], 0.058 (inactive).

Regarding EEFSEC (UniProt P57772), the log2 fold change in test [1] was -0.033 (inactive); in test [2], -0.003 (inactive); in test [3] it was 0.009 (inactive); in test [4], -0.003 (inactive); in test [5], 0.015 (inactive).

Consider EEF1A1P5 (UniProt Q5VTE0), for which the log2 fold change in test [1] is 0.006 (inactive); in test [2] it was 0.011 (inactive); in test [3], 0.004 (inactive); in test [4], -0.067 (inactive); in test [5], -0.036 (inactive).

As to ENO1, A0A2R8YEM5, the log2 fold change in test [1] is 0.026 (inactive); in test [2], -0.096 (inactive); in test [3] it was -0.048 (inactive); in test [4], -0.028 (inactive); in test [5], -0.21 (inactive).

For the target FKBP8 isoform 2 (UniProt Q14318), the log2 fold change in test [1] is -0.061 (inactive); in test [2], 0.012 (inactive); in test [3], -0.023 (inactive); in test [4], -0.084 (inactive); in test [5], 0.043 (inactive).

As to ERCC4 (UniProt Q92889), the log2 fold change was -0.038 (inactive) in test [1]; 0.036 (inactive) in test [2]; 0.043 (inactive) in test [3]; -0.008 (inactive) in test [4]; -0.305 (active) in test [5].

Turning to ESPL1 (UniProt Q14674), the log2 fold change is 0.016 (inactive) in test [1]; 0.129 (inactive) in test [2]; 0.251 (inactive) in test [3]; 0.136 (inactive) in test [4]; 0.077 (inactive) in test [5].

Turning to DUSP22 isoform 2 (UniProt Q9NRW4), the log2 fold change in test [1] is 0.05 (inactive); in test [2] it was -0.068 (inactive); in test [3], 0.038 (inactive); in test [4], 0.099 (inactive); in test [5] it was -0.028 (inactive).

On to GCDH (UniProt Q92947), for which the log2 fold change in test [1] is 0.034 (inactive); in test [2], -0.032 (inactive); in test [3], -0.022 (inactive); in test [4], -0.008 (inactive); in test [5] it was -0.004 (inactive).

Regarding FAM114A2 (UniProt Q9NRY5), the log2 fold change was 0.073 (inactive) in test [1]; -0.002 (inactive) in test [2]; -0.027 (inactive) in test [3]; 0.019 (inactive) in test [4]; 0.035 (inactive) in test [5].

As for FTSJ1 (UniProt Q9UET6), the log2 fold change in test [1] is 0.016 (inactive); in test [2] it was 0.013 (inactive); in test [3], -0.025 (inactive); in test [4] it was -0.005 (inactive); in test [5], 0.048 (inactive).

Consider FADS3 (UniProt Q9Y5Q0), for which the log2 fold change in test [1] was 0.021 (inactive); in test [2], 0.018 (inactive); in test [3] it was -0.227 (inactive); in test [4], -0.06 (inactive); in test [5], -0.115 (inactive).

Regarding EGLN1 (UniProt Q9GZT9), the log2 fold change in test [1] is 0.095 (inactive); in test [2], -0.023 (inactive); in test [3], -0.01 (inactive); in test [4], -0.038 (inactive); in test [5] it was -0.007 (inactive).

Turning to EDC4 (UniProt Q6P2E9), the log2 fold change was -0.026 (inactive) in test [1]; 0.005 (inactive) in test [2]; 0.027 (inactive) in test [3]; 0.008 (inactive) in test [4]; 0.011 (inactive) in test [5].

Turning to ENO1 isoform 2 (UniProt P06733), the log2 fold change was 0.068 (inactive) in test [1]; -0.145 (inactive) in test [2]; 0.033 (inactive) in test [3]; -0.062 (inactive) in test [4]; -0.143 (inactive) in test [5].

Take GAMT (UniProt Q14353): the log2 fold change was -0.025 (inactive) in test [1]; -0.083 (inactive) in test [2]; -0.002 (inactive) in test [3]; 0.114 (inactive) in test [4]; 0.005 (inactive) in test [5].

Turning to EPB41 (UniProt P11171), the log2 fold change in test [1] was -0.004 (inactive); in test [2], -0.021 (inactive); in test [3], -0.023 (inactive); in test [4], 0.027 (inactive); in test [5], 0.032 (inactive).
